Screens: PubChem, The Scripps Research Institute Molecular Screening Center
Shown are actives, neighbours in structure and some others; about 3.5% of the full set was active somewhere.
GPR151 ag – human GPR151 activation. Q8TDV0. PathHunter beta-arrestin GPR151 cells, luminescence. activation, % at 11.2 µM. 1% of 650,000 active; in the data active means activation above about 4.9%;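 further: 0% = median of compound wells and 100% = cells with positive control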
Target sequence (Q8TDV0 whole entry, looked up): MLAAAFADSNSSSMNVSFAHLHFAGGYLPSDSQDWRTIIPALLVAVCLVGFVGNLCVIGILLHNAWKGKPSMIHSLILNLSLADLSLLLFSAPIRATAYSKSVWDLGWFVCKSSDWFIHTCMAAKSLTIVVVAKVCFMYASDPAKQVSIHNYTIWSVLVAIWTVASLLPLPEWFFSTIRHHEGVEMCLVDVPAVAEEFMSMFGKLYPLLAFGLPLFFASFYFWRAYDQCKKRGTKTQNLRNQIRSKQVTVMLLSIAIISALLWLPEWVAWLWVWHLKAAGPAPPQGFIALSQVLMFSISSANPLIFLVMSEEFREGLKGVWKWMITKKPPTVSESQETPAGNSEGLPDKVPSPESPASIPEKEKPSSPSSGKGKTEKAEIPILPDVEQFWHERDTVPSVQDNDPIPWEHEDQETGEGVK
MITF inh – human MITF inhibition, primary screen; O75030; AlphaScreen MITF homodimerization, bead proximity signal; inhibition, % at 2.6 µM; 0.91% of 650,000 active; AID 1259374; in the data active means inhibition above about 50%;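 further: 0% = vehicle wells with protein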
FBW7 act – human FBW7 E3 ligase activation, primary screen; AlphaScreen FBW7–phospho-cyclin E peptide binding, activator screen; normalized activity (activation), % at 26.1 µM; 0.13% of 650,000 active; in the data active means normalized activity above about 1.9%;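 further: purified mutant Fbw7 with reduced substrate affinity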
TEAD-YAP inh – TEAD-YAP interaction inhibition | inhibition, % at 9.12 µM | 1.4% of 640,000 active | HEK-TIYL cells, TEAD-Gal4/YAP UAS-luciferase luminescence | AID 1259422; in the data active means inhibition above about 32%;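 further: 0% = median of test compound wells and 100% = reference inhibitor wells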
* = called active by the depositor.

SMILES | GPR151 ag | MITF inh | FBW7 act | TEAD-YAP inh
c1ccc(-c2nc(NCCN3CCOCC3)c3ncn(-c4ccsc4)c3n2)cc1 | 1 | 5 | 0 | 33*
COc1ccccc1C1(O)CCN(Cc2cccnc2)CC1 | 0 | 6 | 0 | 7
COc1ccccc1NC(=O)Cn1c(-c2nonc2N)nc2ccccc21 | 0 | 1 | 0 | 65*
Cc1cccc(-n2nc([N+](=O)[O-])c(=Nc3ccc(Br)cc3)n2O)c1 | 0 | 16 | 1 | 22
C=CCn1c(=NC(=O)C2=COCCO2)sc2cccc(OC)c21 | -1 | 6 | 0 | -10
Cc1ccccc1NC(=O)c1cc(Cl)ccc1O | -7 | -23 | 0 | 42*
O=C(Nc1ccc(Br)cc1C(=O)c1ccccc1Cl)c1cc2nc(-c3cccs3)cc(C(F)(F)F)n2n1 | 0 | 1 | 0 | -1
COC(=O)c1c(N)sc(C(=O)NCCc2ccccc2)c1C | -5 | 8 | 1 | 73*
O=C(Nc1cc(-c2ccccc2Oc2cccc(F)c2)ccn1)C1CCOC1 (stereo not given) | 2 | 50 | 1 | 33*
Cc1cc(C)c(NC(=O)c2ccc(Cl)cc2)c([N+](=O)[O-])c1 | -2 | -2 | 0 | 42*
COc1cccc2c1N[C@@H](c1ccc(C(=O)O)cc1)[C@H]1CC=C[C@@H]21 | 0 | 63* | -1 | -4
CCOc1ccc(-c2cc(C(=O)N/N=C(\C)c3cccc(OC)c3)[nH]n2)cc1 | -1 | -1 | 0 | 52*
O=C(Nc1ncc(Cc2ccccc2Cl)s1)c1cccc2ccccc12 | -1 | -15 | 0 | 35*
CCCCOc1ccc(-c2cc(C(=O)NN)c3ccccc3n2)cc1 | 0 | 0 | 0 | -2
COc1ccc(/C(N)=N/OC(=O)c2ccc(OC(C)=O)cc2)cc1OC | -4 | -17 | 0 | 21
CC(=O)CC1OC(=O)C(Br)=C1NCc1ccccc1 (stereo not given) | -1 | 11 | 0 | 1
CCc1ccc(OCC(=O)Nc2ccc(NC(=O)C(C)C)c(OC)c2)cc1 | 2 | 11 | 0 | -4
COc1cccc(N2CCN(c3c4c(nc5nncn35)CCC4)CC2)c1 | -2 | 7 | 0 | 37*
CCOC(=O)c1c(C2COc3ccccc3O2)csc1NC(=O)c1ccc(OC)c(OC)c1 (stereo not given) | 0 | -13 | 0 | 7
O=C(Nc1ccc(-c2cn[nH]n2)cc1)C1COc2ccc(F)cc2C1 (stereo not given) | 2 | 0 | 0 | 34*
COc1ccc(CC(=O)NCc2ccc(Cl)cc2)cc1 | 0 | 7 | 0 | 40*
CC1CCCC(NC(=O)C2CCCN(S(=O)(=O)c3ccc4c(c3)oc(=O)n4C)C2)C1C (stereo not given) | 0 | 7 | 0 | 5
COc1cccc(Nc2nc(N3CCN(C)CC3)nc3c2cnn3C)c1 | 4 | 18 | 1 | 43*
CC(=O)Nc1ccccc1OCC(=O)c1cc(C)n(CCc2ccc(F)cc2)c1C | 2 | 14 | 0 | 61*
CC(C)(Oc1ccc(Cl)cc1)C(=O)N1CCCC1 | 1 | 15 | 0 | 2
SMILES | GPR151 ag | MITF inh | FBW7 act | TEAD-YAP inh
Cc1ccc(Cn2c(NCCO)nc3c2c(=O)n(C)c(=O)n3C)cc1 | 0 | -6 | 0 | 42*
COc1ccc(OC)c(N2C(=O)C3CC(C)=C(C)CC3C2=O)c1 (stereo not given) | -1 | 5 | 0 | -1
CC(C)(C)C(=O)COC(=O)c1cccc(S(=O)(=O)N2CCCC2)c1 | 1 | 4 | 0 | 3
O=C1CCCN1CCCNc1nc2ncnc(Nc3ccc(N4CCOCC4)cc3)c2[nH]1 | -2 | 17 | 0 | 38*
COC(=O)C1=C(C)N(C)C(=O)NC1c1ccc(C(=O)OC)cc1 (stereo not given) | 1 | 15 | 0 | 2
Cc1ccc(NS(=O)(=O)c2cn(C)c(=O)n(C)c2=O)cc1C | 2 | -5 | 0 | -3
O=C(O)c1cc2c3c(c1)C1C=CCC1CN3CC1CC=CC21 (stereo not given) | 1 | 76* | 0 | 12
COC(=O)C12CC3C(C1C(C)=NN2C(C)=O)C3(C)C (stereo not given) | 0 | 18 | 0 | -6
CCCCNCCOc1cc(C)ccc1C | -1 | 14 | 0 | 5
Nn1c(=O)c2ccccc2n2c(SCC(=O)NC3CCCCC3)nnc12 | 0 | -2 | 0 | -7
COc1cc(-c2nc3ccccc3c(=O)n2NC(=O)c2ccc(C)c(C)c2)cc(OC)c1OC | 1 | 2 | 0 | 11
O=S(=O)(c1ccc2oc3ccccc3c2c1)N1CCCc2ccccc21 | -1 | -4 | 0 | 59*
CC(C)OCCNC(=O)c1cc(COc2ccc3ncccc3c2)on1 | 1 | -10 | 0 | 22
